Source: PubChem BioAssay (EPA / NIEHS)
The source made the active and inactive calls. How the source made its calls: active means hit-call score of the fitted dose curve at least 0.9, where 1 is the maximum; inactive means score below 0.9.

Legend:
[1] = ATG_ISRE_CIS: Attagene CIS-FACTORIAL HepG2 Assay for human Interferon Regulatory Factor 1 (IRF1) binding to an Interferon-Stimulated Response Element (ISRE) (AID 2282948); details: HepG2 ISRE cis-reporter (Attagene), mRNA transcription readout; actives raise or lower the signal
How it was run: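 Uses HepG2 liver cells transfected with cis-regulated reporters and measures mRNA 24 h post-dosing through RT-PCR, primer-extension labelling and capillary electrophoresis, with DMSO as negative control.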

[2] = ATG_M_32_CIS: Attagene CIS-FACTORIAL HepG2 Assay for M32 Transcription Factor (Internal Marker) (AID 2282949); details: HepG2 Attagene cis-factorial M32 reporter, mRNA; actives raise or lower the signal;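 further: background control marker of the multiplexed CIS panel rather than a real target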
How it was run: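 Transient MRTU transfection of HepG2; 24 h compound treatment; TriZol RNA, oligo(dT) RT, reporter PCR, 6-FAM primer extension, HpaI cut, CE. Gain/loss of signal vs DMSO.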

[3] = ATG_M_06_CIS: Attagene CIS-FACTORIAL HepG2 Assay for M06 Transcription Factor (Internal Marker) (AID 2282950); details: HepG2 Attagene CIS-FACTORIAL M06 internal marker reporter; actives raise or lower the signal
How it was run: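 HepG2 cells transiently transfected with cis-regulated multiple reporter transcription units were exposed to chemical for 24 h; reporter mRNA was quantified by RT-PCR, 6-FAM primer labelling, HpaI digestion and capillary electrophoresis, fitted bidirectionally against DMSO.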

[4] = target: Hypoxia-inducible factor 1-alpha (Homo sapiens) (UniProt Q16665); assay: ATG_HIF1a_CIS: Attagene CIS-FACTORIAL HepG2 Assay for human Hypoxia Inducible Factor 1 (HIF1A) (AID 2282951); details: HepG2 Attagene cis-factorial HIF1a reporter transcription; actives raise or lower the signal
Hypoxia-inducible factor 1-alpha (Homo sapiens), sequence (Q16665 whole entry, looked up): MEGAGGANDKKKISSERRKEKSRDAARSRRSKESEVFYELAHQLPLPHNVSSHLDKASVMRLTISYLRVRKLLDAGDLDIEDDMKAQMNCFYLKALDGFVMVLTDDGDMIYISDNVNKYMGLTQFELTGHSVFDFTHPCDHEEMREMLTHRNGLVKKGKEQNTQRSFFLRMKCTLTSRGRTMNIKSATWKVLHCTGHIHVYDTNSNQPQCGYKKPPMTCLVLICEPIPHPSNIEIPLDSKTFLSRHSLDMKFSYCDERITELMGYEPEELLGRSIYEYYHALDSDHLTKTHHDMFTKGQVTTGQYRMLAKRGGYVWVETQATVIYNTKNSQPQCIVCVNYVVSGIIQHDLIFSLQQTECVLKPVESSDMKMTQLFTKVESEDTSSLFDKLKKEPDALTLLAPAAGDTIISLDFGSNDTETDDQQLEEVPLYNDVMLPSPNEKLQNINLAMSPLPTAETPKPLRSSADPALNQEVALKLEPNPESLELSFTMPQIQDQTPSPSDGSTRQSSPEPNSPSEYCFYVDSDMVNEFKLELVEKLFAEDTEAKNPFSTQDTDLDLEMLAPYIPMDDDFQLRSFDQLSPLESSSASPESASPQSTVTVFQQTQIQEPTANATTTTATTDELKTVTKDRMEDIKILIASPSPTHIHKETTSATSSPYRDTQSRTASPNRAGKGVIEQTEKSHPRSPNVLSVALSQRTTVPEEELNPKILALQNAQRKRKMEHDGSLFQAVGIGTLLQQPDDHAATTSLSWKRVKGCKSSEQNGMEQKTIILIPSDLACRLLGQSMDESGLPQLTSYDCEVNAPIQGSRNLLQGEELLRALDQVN
How it was run: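 HepG2 cells transiently transfected with multiple cis-regulated reporter transcription units measure endogenous transcription factor activity. After 24 h exposure, reporter mRNA is quantified by RT-PCR with 6-FAM labelling, HpaI digestion and capillary electrophoresis. Bidirectional fitting against DMSO.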

[5] = target: Hepatocyte nuclear factor 6 (Homo sapiens) (UniProt Q9UBC0); assay: ATG_HNF6_CIS: Attagene CIS-FACTORIAL HepG2 Assay for human Hepatocyte Nuclear Factor 6 (HNF6) (AID 2282952); details: HepG2 Attagene cis-factorial HNF6 reporter transcription; actives raise or lower the signal
Hepatocyte nuclear factor 6 (Homo sapiens), sequence (Q9UBC0 whole entry, looked up, the tested form may be a part): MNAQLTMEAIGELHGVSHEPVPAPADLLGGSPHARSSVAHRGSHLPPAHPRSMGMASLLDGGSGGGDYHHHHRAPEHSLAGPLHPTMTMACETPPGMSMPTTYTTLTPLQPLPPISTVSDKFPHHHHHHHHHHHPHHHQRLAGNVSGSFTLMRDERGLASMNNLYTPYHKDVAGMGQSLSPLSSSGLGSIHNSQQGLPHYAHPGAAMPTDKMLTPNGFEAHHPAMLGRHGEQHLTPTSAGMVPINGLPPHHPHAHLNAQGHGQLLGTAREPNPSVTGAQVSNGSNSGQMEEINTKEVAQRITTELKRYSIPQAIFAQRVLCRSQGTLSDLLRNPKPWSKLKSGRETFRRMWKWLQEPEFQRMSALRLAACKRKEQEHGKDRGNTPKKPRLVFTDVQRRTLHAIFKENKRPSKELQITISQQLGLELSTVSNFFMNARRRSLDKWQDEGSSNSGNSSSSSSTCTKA
How it was run: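 Using cis-element reporters in HepG2 liver cells, the assay tracks endogenous factor-driven transcription 24 h post-dosing. Signal comes from 6-FAM-labelled, HpaI-digested RT-PCR fragments, with gain or loss scored against DMSO.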

[6] = target: Heat shock factor protein 1 (Homo sapiens) (UniProt Q00613); assay: ATG_HSE_CIS: Attagene CIS-FACTORIAL HepG2 Assay for human Heat Shock Transcription Factor 1 (HSE) (AID 2282953); details: HepG2 HSE cis-reporter, Attagene RNA transcription; actives raise or lower the signal
Heat shock factor protein 1 (Homo sapiens), sequence (Q00613 whole entry, looked up): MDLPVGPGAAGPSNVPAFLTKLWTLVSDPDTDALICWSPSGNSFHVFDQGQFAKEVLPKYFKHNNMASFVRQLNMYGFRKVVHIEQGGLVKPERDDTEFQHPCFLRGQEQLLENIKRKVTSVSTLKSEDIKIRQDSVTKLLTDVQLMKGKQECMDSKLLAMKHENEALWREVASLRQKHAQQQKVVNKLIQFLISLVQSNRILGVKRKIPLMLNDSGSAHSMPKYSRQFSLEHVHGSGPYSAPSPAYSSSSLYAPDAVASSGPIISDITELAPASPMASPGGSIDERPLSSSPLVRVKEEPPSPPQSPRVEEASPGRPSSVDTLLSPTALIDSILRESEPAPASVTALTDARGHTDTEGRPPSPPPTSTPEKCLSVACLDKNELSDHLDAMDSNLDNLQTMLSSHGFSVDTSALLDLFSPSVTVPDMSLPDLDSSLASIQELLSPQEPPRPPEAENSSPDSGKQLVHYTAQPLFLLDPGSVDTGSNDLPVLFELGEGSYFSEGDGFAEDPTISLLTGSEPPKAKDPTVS
How it was run: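 HepG2 cells transiently transfected with multiple reporter transcription units under cis-regulatory promoter control, measuring endogenous transcription factor activity. After 24 h chemical exposure, reporter mRNA quantified by RT-PCR, fluorescent labelling, HpaI digestion and capillary electrophoresis; bidirectional fit versus DMSO.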

[7] = ATG_MRE_CIS: Attagene CIS-FACTORIAL HepG2 Assay for human Metal Responsive Element (MRE) (AID 2282954); details: HepG2 MRE cis-reporter transcription, Attagene multiplex; actives raise or lower the signal
How it was run: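 Multiplexed cis-reporter assay in human HepG2 liver cells, 24 h incubation with test chemical. Reporter transcripts measured by RT-PCR and capillary electrophoresis; values from bidirectional curve fitting versus DMSO.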

[8] = ATG_PBREM_CIS: Attagene CIS-FACTORIAL HepG2 Assay for human Phenobarbital-responsive Enhancer Module (PBREM) (AID 2282955); details: HepG2 PBREM cis-reporter, Attagene multiplexed transcription; actives raise or lower the signal
How it was run: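 HepG2 cells transiently transfected with multiple cis-regulated reporter units measure endogenous transcription factor activity; 24 h compound exposure. Reporter mRNA quantified by RT-PCR, fluorescent labelling, HpaI digestion and capillary electrophoresis; bidirectional fit versus DMSO.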

[9] = ATG_PXRE_CIS: Attagene CIS-FACTORIAL HepG2 Assay for human Pregnane X Receptor Element (PXRE) (AID 2282957); details: HepG2 Attagene CIS-FACTORIAL PXRE reporter, mRNA; actives raise or lower the signal
How it was run: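 Using HepG2 transfected with multiple reporter transcription units, endogenous factor-driven transcription was scored as reporter mRNA after 24 h exposure.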

[10] = ATG_PPRE_CIS: Attagene CIS-FACTORIAL HepG2 Assay for human Peroxisome Proliferator-activated Response Element (PPRE) (AID 2282958); details: HepG2 PPRE cis-element reporter, Attagene transcription factor profiling; actives raise or lower the signal
How it was run: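 HepG2 cells are transiently transfected with multiplexed cis-promoter reporter units to report endogenous PPAR activity. After 24 h dosing, reporter mRNA is read by RT-PCR and capillary electrophoresis. Fitting is bidirectional against DMSO.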

[11] = ATG_RORE_CIS: Attagene CIS-FACTORIAL HepG2 Assay for human RAR-related Orphan Receptor Element (RORE) (AID 2282959); details: HepG2 Attagene cis-factorial RORE reporter, mRNA; actives raise or lower the signal
How it was run: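 HepG2 cells carrying transiently transfected cis-regulated reporter units; RORE-driven reporter mRNA quantified 24 h post-dosing by RT-PCR, 6-FAM primer extension, HpaI digestion and capillary electrophoresis. Bidirectional fit versus DMSO.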

[12] = ATG_Sox_CIS: Attagene CIS-FACTORIAL HepG2 Assay for human SRY-box transcription factor (SOX) (AID 2282960); details: HepG2 Attagene cis-factorial SOX reporter, mRNA; actives raise or lower the signal
How it was run: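 HepG2 cells transiently transfected with multiple cis-regulated reporter units, then dosed for 24 h. Reporter mRNA quantified by RT-PCR, fluorescent labelling, HpaI digestion and capillary electrophoresis; bidirectional fit versus DMSO.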

[13] = target: Transcription factor Sp1 (Homo sapiens) (UniProt P08047); assay: ATG_Sp1_CIS: Attagene CIS-FACTORIAL HepG2 Assay for human Specificity Protein 1 (Sp1) (AID 2282961); details: HepG2 Sp1 cis-reporter transcription, actives raise or lower the signal
Transcription factor Sp1 (Homo sapiens), sequence (P08047 whole entry, looked up): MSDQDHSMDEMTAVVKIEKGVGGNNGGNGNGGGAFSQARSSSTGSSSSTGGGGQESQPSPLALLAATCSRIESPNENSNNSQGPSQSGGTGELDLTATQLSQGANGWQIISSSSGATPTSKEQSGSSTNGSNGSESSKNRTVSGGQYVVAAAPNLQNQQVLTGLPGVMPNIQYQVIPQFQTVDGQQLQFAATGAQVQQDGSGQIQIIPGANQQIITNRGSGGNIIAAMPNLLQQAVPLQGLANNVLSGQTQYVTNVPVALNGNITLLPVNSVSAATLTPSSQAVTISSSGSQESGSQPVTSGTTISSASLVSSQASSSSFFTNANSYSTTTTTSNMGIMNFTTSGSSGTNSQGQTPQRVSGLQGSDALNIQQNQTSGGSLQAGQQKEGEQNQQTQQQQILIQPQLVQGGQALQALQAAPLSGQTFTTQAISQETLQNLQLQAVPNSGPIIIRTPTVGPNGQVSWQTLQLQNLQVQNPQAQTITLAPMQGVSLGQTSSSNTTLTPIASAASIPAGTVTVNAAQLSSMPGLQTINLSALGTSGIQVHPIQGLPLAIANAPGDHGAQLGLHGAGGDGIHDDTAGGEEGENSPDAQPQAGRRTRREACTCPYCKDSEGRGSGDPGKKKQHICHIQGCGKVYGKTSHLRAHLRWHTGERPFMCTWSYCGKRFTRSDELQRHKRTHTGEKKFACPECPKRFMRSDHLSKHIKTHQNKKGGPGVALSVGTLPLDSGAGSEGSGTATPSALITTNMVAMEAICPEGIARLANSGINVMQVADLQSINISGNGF
How it was run: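 HepG2 cells transiently transfected with multiplexed cis-regulated reporter constructs, chemical exposure 24 h. Reporter mRNA quantified by RT-PCR with capillary electrophoresis; bidirectional fit relative to DMSO.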

[14] = ATG_SREBP_CIS: Attagene CIS-FACTORIAL HepG2 Assay for human Sterol Regulatory Element Binding (SREBP) (AID 2282962); details: HepG2 Attagene cis-factorial SREBP reporter, mRNA; actives raise or lower the signal
How it was run: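 In this cis-format assay, HepG2 liver cells express reporters controlled by promoter elements responsive to native transcription factors. Exposure lasts 24 h; reporter mRNA fluorescence from capillary electrophoresis gives the signal, fitted bidirectionally against DMSO.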

[15] = target: Signal transducer and activator of transcription 3 (Homo sapiens) (UniProt P40763); assay: ATG_STAT3_CIS: Attagene CIS-FACTORIAL HepG2 Assay for human Signal Transducer and Activator of Transcription 3 (STAT3) (AID 2282963); details: HepG2, Attagene cis-factorial STAT3 reporter transcription; actives raise or lower the signal
Signal transducer and activator of transcription 3 (Homo sapiens), sequence (P40763 whole entry, looked up): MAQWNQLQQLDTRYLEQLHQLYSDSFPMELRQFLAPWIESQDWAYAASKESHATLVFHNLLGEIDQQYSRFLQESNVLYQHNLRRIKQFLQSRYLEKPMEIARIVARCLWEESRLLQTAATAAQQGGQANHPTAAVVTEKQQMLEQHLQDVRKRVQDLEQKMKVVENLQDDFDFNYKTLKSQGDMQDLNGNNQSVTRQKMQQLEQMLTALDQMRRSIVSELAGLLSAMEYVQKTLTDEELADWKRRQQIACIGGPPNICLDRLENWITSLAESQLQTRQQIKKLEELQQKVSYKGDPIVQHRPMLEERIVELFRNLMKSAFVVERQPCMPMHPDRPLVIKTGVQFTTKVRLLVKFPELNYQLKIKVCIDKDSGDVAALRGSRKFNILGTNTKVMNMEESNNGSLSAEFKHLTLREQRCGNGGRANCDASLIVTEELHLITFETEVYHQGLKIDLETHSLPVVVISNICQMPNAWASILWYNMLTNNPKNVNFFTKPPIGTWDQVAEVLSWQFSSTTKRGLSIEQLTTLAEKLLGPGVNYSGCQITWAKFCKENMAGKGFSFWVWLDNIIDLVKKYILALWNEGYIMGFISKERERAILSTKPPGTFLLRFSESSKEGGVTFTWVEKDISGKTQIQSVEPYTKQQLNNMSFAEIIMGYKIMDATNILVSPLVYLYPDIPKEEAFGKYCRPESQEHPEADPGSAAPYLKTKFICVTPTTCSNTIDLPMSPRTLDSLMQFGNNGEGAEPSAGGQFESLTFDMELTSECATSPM
How it was run: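 Cis-factorial format: endogenous transcription factors in HepG2 drive transfected reporter units. After 24 h treatment, reporter RNA was reverse-transcribed, amplified, FAM-labelled and HpaI-digested before CE analysis; activity scored in both directions against DMSO.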

[16] = ATG_TA_CIS: Attagene CIS-FACTORIAL HepG2 Assay for human TA Basal Promoter (AID 2282964); details: HepG2 Attagene CIS-factorial TA basal promoter reporter; actives raise or lower the signal
How it was run: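 HepG2 cells transiently transfected with multiplexed cis-promoter reporter units, dosed 24 h. Reporter mRNA measured by RT-PCR, 6-FAM labelling, HpaI digestion and capillary electrophoresis; bidirectional fit versus DMSO baseline, serving as background control.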

[17] = ATG_TAL_CIS: Attagene CIS-FACTORIAL HepG2 Assay for human TAL Basal Promoter (AID 2282966); details: HepG2 Attagene cis-factorial TAL promoter reporter; actives raise or lower the signal;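 further: background control endpoint measuring basal TAL promoter reporter mRNA not a specific factor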
How it was run: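 After 24 hours of chemical exposure, transfected HepG2 cells yielded RNA that was converted to 6-FAM-labelled, HpaI-digested reporter fragments for capillary electrophoresis. Values derive from bidirectional fitting against DMSO controls.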

[18] = ATG_TGFb_CIS: Attagene CIS-FACTORIAL HepG2 Assay for human Transforming Growth Factor (TGF) (AID 2282967); details: HepG2 Attagene CIS TGFb reporter, mRNA transcription; actives raise or lower the signal
How it was run: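 HepG2 cells transiently transfected with cis-promoter-driven multiplexed reporter units; 24 h compound exposure. Reporter mRNA measured by RT-PCR, 6-FAM labeling, HpaI digestion and capillary electrophoresis; bidirectional fit versus DMSO baseline.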

[19] = target: Paired box protein Pax-6 (Homo sapiens) (UniProt P26367); assay: ATG_Pax6_CIS: Attagene CIS-FACTORIAL HepG2 Assay for human Paired Box 6 (PAX6) (AID 2282956); details: HepG2 CIS-FACTORIAL PAX6 reporter transcription, RNA readout; actives raise or lower the signal
Paired box protein Pax-6 (Homo sapiens), sequence (P26367 whole entry, looked up): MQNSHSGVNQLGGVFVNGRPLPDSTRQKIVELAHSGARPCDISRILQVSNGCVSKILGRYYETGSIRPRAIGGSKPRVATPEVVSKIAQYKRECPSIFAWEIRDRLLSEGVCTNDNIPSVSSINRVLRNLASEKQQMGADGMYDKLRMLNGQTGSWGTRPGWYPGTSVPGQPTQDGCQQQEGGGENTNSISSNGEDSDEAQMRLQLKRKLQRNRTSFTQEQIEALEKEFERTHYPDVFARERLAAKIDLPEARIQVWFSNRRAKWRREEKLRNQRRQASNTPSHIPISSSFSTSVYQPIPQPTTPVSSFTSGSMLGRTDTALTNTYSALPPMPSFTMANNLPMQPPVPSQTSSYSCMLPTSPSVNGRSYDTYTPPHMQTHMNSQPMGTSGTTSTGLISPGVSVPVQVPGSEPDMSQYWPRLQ
How it was run: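 DMSO-referenced bidirectional fits of reporter mRNA fluorescence; HepG2 with transient cis-promoter MRTUs, 24 h post-dose, RT-PCR plus capillary electrophoresis detection.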

[20] = ATG_TCF_b_cat_CIS: Attagene CIS-FACTORIAL HepG2 Assay for human T-Cell-Factor with beta-catenin (TCF/b-cat) (AID 2282965); details: HepG2 TCF/beta-catenin cis-reporter transcription, actives raise or lower the signal
How it was run: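 Endogenous TCF/LEF activity read as reporter transcript level via RT-PCR and capillary electrophoresis fluorescence in transfected HepG2, 24 h exposure; gain or loss of signal fitted against DMSO controls.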

Measured: AC50

c1cc[c]([Sb]([c]2ccccc2)[c]2ccccc2)cc1
active: [9] 2.1 µM | [18] 41.1 µM
not listed: [19] | [20]
inactive: all other assays above

CCCCS(=O)(=O)Cl
not listed: [10] | [18]
inactive: all other assays above

O=[N+]([O-])c1ccc(Nc2ccccc2)cc1
active: [1] 130 µM | [7] 80.4 µM | [8] 23.8 µM | [9] 26.9 µM
not listed: [10] | [16] | [17]
inactive: all other assays above

O=S(=O)(F)C(F)(F)C(F)(F)C(F)(F)C(F)(F)F
not listed: [13] | [16] | [19]
inactive: all other assays above
